Mot1-301 SUMO: SUMOylation pathway inhibition by Mot1-301 growth rescue | S. cerevisiae Mot1-301 growth rescue, ATP luminescence, 38.5C; percent above DMSO median, 100 means doubled | growth rescue, % at 18.8 µM | hit rate 1% among 320,000;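 active = every valid replicate shows activation above 250% relative to neutral control wells; inactive = the rest, any valid replicate at or below 250%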;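 also: OY570 slx delta 5 strain wells were the positive control but not used for scaling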
HGIII-sPLA2 inh: Inhibits HGIII-sPLA2 liposome hydrolysis, primary screen; hit rate 0.56% among 370,000; inhibition, % at 12.2 µM; QFRET BODIPY PC-A2 liposome hydrolysis, fluorescence;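 active = inhibition above mean plus 3 SD of compounds lying within the high and low control bounds, cut at about 19% in these data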;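 also: 0% = median of test compound wells and 100% = no enzyme DMSO wells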
Target sequence (Q9NZ20 whole entry, looked up): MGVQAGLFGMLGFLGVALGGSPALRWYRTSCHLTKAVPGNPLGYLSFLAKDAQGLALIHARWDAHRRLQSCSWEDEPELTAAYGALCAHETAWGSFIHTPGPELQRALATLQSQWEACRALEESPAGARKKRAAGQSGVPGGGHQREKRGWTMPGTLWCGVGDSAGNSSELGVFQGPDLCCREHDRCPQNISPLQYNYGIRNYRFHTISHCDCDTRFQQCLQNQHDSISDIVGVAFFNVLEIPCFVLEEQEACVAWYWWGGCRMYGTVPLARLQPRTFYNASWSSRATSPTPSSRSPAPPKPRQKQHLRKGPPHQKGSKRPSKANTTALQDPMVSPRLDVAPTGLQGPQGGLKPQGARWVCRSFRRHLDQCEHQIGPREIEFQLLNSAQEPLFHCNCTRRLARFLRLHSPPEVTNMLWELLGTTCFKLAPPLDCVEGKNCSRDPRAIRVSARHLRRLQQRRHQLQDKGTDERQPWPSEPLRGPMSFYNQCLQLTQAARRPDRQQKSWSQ
Efflux pump mplx: antifungal efflux pump inhibition, Nile Red retention; S. cerevisiae Candida pump triplex; inhibition, % at 10 µM; hit rate 0.44% among 330,000; AID 485275;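 active = plate passing quality check with inhibition over a set limit, or well fluorescence over plate mean plus 4 SD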;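 also: Nile Red retained in pooled yeast measured as flow cytometry median fluorescence; 0% = buffer negative control and 100% = Enniatin B positive control; higher means more Nile Red kept so more efflux inhibition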
SKN-1 block: C. elegans SKN-1 inhibition | C. elegans VP596 Pgst-4::GFP/RFP ratio, acrylamide-induced, 24 h | hit rate 0.49% among 360,000 | inhibition, % at 21.8 µM;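 active = interference check ratio from 0.5 to 1.5 plus GFP to RFP signal ratio inhibition reaching or exceeding a fixed threshold, cut at about 30% in these data, passing the limit was not always enough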
Active calls of the source: *; · = no result given; + = active, no number; ! = a repeat was not active. Hits are enriched below; roughly 2.2% of the tested compounds scored in any of these assays.

SMILES | Mot1-301 SUMO | HGIII-sPLA2 inh | Efflux pump mplx | SKN-1 block
CCC(C)N1C(=O)/C(=C/c2c(NCCCOC(C)C)nc3c(C)cccn3c2=O)SC1=S (centres undefined) | 100.0 | 2.1 | 0.8* | 71.0
Cc1cc2nc(-c3ccc[nH]c3=O)n(Cc3ccc(F)cc3)c2cc1C | -6.7 | -7.0 | 0.1 | -0.1
COc1ccc(OC)c(/C=C2\NC(=O)NC2=O)c1 | -0.1 | 3.3 | 0.0 | 2.2
Cc1ccc(-c2nc(-c3ccncc3)no2)cc1 | 19.6 | 3.0 | 0.1 | 42.5*
COC(=O)C1CCN(S(=O)(=O)Cc2ccccc2Cl)CC1 | 17.3 | -0.1 | 0.0 | 2.0
Cc1ccccc1NC(=O)CCC(=O)OCC(=O)c1cccc([N+](=O)[O-])c1 | -5.4 | 1.2 | 0.1 | 37.2*
CNS(=O)(=O)c1cccc(C(=O)OCC(=O)N2CC(C)OC(C)C2)c1 (centres undefined) | 7.0 | 1.9 | 0.0 | 8.0
Cc1ccc(NC(=S)c2ccncc2)cc1 | 19.6 | 6.0 | 0.0 | -5.6
C(=C\c1ccc2ccccc2n1)/c1ccccc1 | 8.4 | 13.5 | 0.0 | 84.3*
Cc1ccc(NS(=O)(=O)c2ccc3c(c2)n(C)c(=O)n3C)c(C)c1 | 355.2* | -7.4 | 0.2 | -2.4
N/C(=N\OC(=O)c1ccc(Cl)c(Cl)c1)c1ccccn1 | -3.2 | -0.9 | -0.7 | 35.0*
O=C(O)c1ccccc1N/N=C/c1c(Sc2nnnn2-c2ccccc2)nc2ccccn2c1=O | -4.6 | 16.4 | -0.2 | 16.1
O=C(Cc1ccccc1)Nc1ccc(F)cc1 | 54.4 | -4.3 | 0.0 | 5.7
Cc1ccccc1N(C)C(=O)C1CCCN1S(=O)(=O)c1cccc2cccnc12 (centres undefined) | · | 10.1 | · | ·
O=C(Cn1c(C(F)(F)F)nc2ccccc21)c1ccc(F)cc1 | -0.5 | -4.8 | -0.2 | 35.4*
COc1ccc([N+](=O)[O-])cc1N(CC(=O)N1CCCC1)S(C)(=O)=O | 354.8* | -6.8 | 0.0 | -1.9
Cc1nnc(N2C(=O)c3cccc4c([N+](=O)[O-])ccc(c34)C2=O)s1 | -22.2 | 4.5 | 2.1* | 0.9
CC(C)NCC(O)Cn1c2c(c3ccccc31)CCc1c-2cnn1-c1ccccc1 (centres undefined) | 638.0 | 21.3* | 0.4 | 29.6
COC(=O)/C(C#N)=C/c1c[nH]c2ccccc12 | 72.3 | -13.8 | 0.0 | -0.4
OC(C[n+]1ccccc1)c1ccccc1 (centres undefined) | -16.8 | 3.8 | 0.0 | -3.5
COC(=O)[C@]12C[C@H](CC(=O)N3CCN(C(=O)c4ccco4)CC3)C(=O)N(CCc3ccc(OC)c(OC)c3)C1=C[C@H](COCc1ccccc1)O[C@@H]2C | · | -5.9 | · | ·
Cc1ccc(CN2CCC(n3nccc3NC(=O)c3ccccc3C)CC2)o1 | -1.6 | -1.3 | 0.7 | 35.5*
CC1=CC(=O)c2c(O)ccc(O)c2C1=O | -16.6 | · | 1.0* | ·
CN(C)c1oc(-c2ccco2)nc1C#N | -16.6 | 7.0 | 0.0 | 59.2*
CCC(=O)NC(c1cccs1)c1cc(Cl)c2cccnc2c1O (centres undefined) | -6.2 | 13.9 | -0.1 | 1.5
SMILES | Mot1-301 SUMO | HGIII-sPLA2 inh | Efflux pump mplx | SKN-1 block
Oc1c(Cl)cc(Cl)cc1/C=N/c1nccs1 | 107.2 | 1.2 | -0.2 | -2.8
COc1ccc(OC)c(NC(=O)CCCN2C(=S)NC(C)(C)CC2C)c1 (centres undefined) | -3.6 | 17.7 | -0.1 | 10.8
COC(=O)c1cc(-c2ccc(Br)cc2)c2c(=O)n(C)c(=O)n(C)c2n1 | 21.4 | 4.1 | -0.1 | 4.7
Cc1ccc(C(=O)NC(=S)Nc2ccccc2C(F)(F)F)c(C)c1 | 0.0 | 6.5 | 0.2 | 31.6*
CCOC(=O)c1sc(NC(=O)CSc2nc(C)cc(-c3ccccc3)n2)c(C#N)c1C | -15.7 | 2.6 | -0.3 | -8.0
CN(C)c1ncnc2c1ncn2C1OC(CO)C(O)C1O (centres undefined) | 277.2* | -5.5 | 0.1 | -13.6
C=CCNC(=O)c1cc2c(=O)n3ccccc3nc2s1 | -10.2 | -1.2 | 0.2 | 41.2*
C#CCSc1nnc(-c2cccc3ccccc23)o1 | 1.1 | -4.1 | 0.0 | 82.2*
Cc1cc(NC(=O)CN2CCC(n3nnc4cc(C(F)(F)F)ccc43)CC2)no1 | 311.7 | -2.7 | 0.1 | -1.6
Cc1cccc(C)c1OCC(=O)Nc1nnc(C2CCCO2)s1 (centres undefined) | -6.6 | 0.7 | 0.2 | 36.5*
O=[N+]([O-])c1ccc2nc(-c3ccccc3)oc2c1 | -0.7 | 2.0 | 0.2 | 42.3*
Cc1noc(C)c1S(=O)(=O)N1CCCC(C(=O)NCCc2ccc(Cl)cc2)C1 (centres undefined) | 0.8 | 1.6 | -0.1 | 46.6*
COc1ccc(CN2C(=O)C(C)Nc3ncnc(N4CCOCC4)c32)cc1 (centres undefined) | -5.1 | -6.3 | -0.1 | 3.7
C=C(C)CNC(=S)N/N=C1\CCCCc2ccccc21 | 311.3* | 6.5 | 0.0 | 9.4
COc1ccccc1Cn1c(/C=C/c2ccccc2)nc2ccccc21 | 407.7* | -15.8 | 0.0 | 8.8
CCN(CC)C(=O)Cn1c(=O)oc2ccccc21 | 389.1* | -2.3 | -0.1 | -1.0
Cc1cc(C(=O)CSc2nnc(-c3cccs3)n2Cc2ccccc2)c(C)n1C | 7.4 | -1.3 | 0.3 | 35.8*
Cn1c(-c2ccc(CN3CCCCC3)o2)nc2ccccc21 | -4.7 | -5.4 | -0.1 | 36.0*
Cc1ccc(S(=O)(=O)N2C(N)=C(C(=O)NCc3ccc(Br)cc3)C(c3ccc(Cl)cc3)C2C(=O)c2ccccc2)cc1 (centres undefined) | · | -18.3 | · | ·
COc1cccc(NC(=O)CNC(=O)c2ccc(F)cc2)c1 | -17.7 | -3.2 | 0.1 | 19.4
O=C(Nc1cccnc1)c1c(O)c2cccc3c2n(c1=O)CC3 | -10.0 | 4.3 | 0.0 | 38.1*
Cc1ccc(S(=O)(=O)N2CCCOC2CNC(=O)C(=O)NCCN2CCOCC2)cc1 (centres undefined) | 0.5 | -0.4 | 0.1 | 2.2
FC(F)(F)c1cccc(-c2nc(-c3ccncc3)no2)c1 | -2.8 | 3.8 | -0.1 | 50.1*
Cc1cc(NCCc2c[nH]c3ccccc23)ccc1Nc1cccnc1 | · | 4.6 | · | ·
CC(C)C(NC(=O)Cc1ccccc1)C(=O)N1CCN(c2cccc(Cl)c2)CC1 (centres undefined) | 7.0 | 9.5 | 0.4 | 2.6
SMILES | Mot1-301 SUMO | HGIII-sPLA2 inh | Efflux pump mplx | SKN-1 block
CCCc1nc2c(ccc3ccccc32)cc1CC | -6.0 | 6.4 | -0.3 | 5.3
CN(CCCCCCCCCCN(C)C(=O)Oc1cccc([N+](C)(C)C)c1)C(=O)Oc1cccc([N+](C)(C)C)c1 | · | -4.0 | 0.0 | 11.7
O=c1cc(-c2ccccc2)oc2ccc3ccccc3c12 | · | -4.0 | · | 36.4*
CCCC1CCC2(CC1)CCC2OC(=S)Nc1cccc(C(F)(F)F)c1 (centres undefined) | · | 4.9 | · | ·
Cc1ccccc1CSCCNC(=O)CCSc1ccccc1 | 321.9* | -5.0 | 0.1 | 11.6
O=[N+]([O-])c1ccc(S(=O)(=O)N2CCN(C3CCN(Cc4ccccc4)CC3)CC2)cc1 | 379.3* | -7.1 | -0.1 | 2.1
Cn1cnnc1SCc1cccc(Br)c1 | 263.9* | -1.9 | 0.1 | 21.8
COc1cc2cc(CN(C(=O)NC3CCCCC3)C3CCCC3)c(=O)[nH]c2cc1OC | -9.2 | 8.1 | 0.0 | -3.0

Compound activity deposited in PubChem BioAssay by several laboratories.
